High-throughput results from PubChem BioAssay.
Cav3 T inh: human Cav3.2 channel inhibition, primary screen; 4% of 100,000 active; Cav3.2-expressing cells, Fluo-4 calcium fluorescence FDSS; hits give low values; B-score at 10 µM; O95180;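 active means single-dose well whose peak fluorescence ratio is a statistical outlier from its plate by either plate-standardised score or position-corrected B-score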
CYP2C19 inh: human CYP2C19 inhibition. P33261. CYP2C19 Supersomes, luciferin-H EGE luminescence, 30 min. inhibition, % at 5 µM. 21% of 96,000 active;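 active means CYP2C19 inhibition above a set limit at 5 µM in the primary screen, cut at about 50% in these data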;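 further: plate controls were negative control wells for no effect and 2.5 mM tranylcypromine positive control for full effect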
CYP2C9 act: activators of human CYP2C9. AID 1024. 1.4% of 96,000 active. recombinant CYP2C9, luciferin-H conversion, luminescence; hits give high values; factor 1 = untreated enzyme, 0 = blocked. activation factor at 5 µM;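 active means activation factor of 2 or more for CYP2C9 at a 5 µM dose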;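 further: 0 = sulfaphenazole-blocked wells and 1 = vehicle-only wells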
CYP2C9 inhib: inhibitors of human CYP2C9. inhibition, % at 5 µM. P11712. AID 777. CYP2C9 Supersomes, luciferin-H conversion, luminescence. 20% of 96,000 active;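 active means blocking of liver enzyme CYP2C9 beyond about 50% at 5 µM, limit read from the data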
CYP2C19 act: activators of human cytochrome P450 2C19 | 96,000 tested, under 10 active | P33261 | recombinant CYP2C19, luciferin-H EGE luminescence; hits give high values; 0 = fully inhibited enzyme, 1 = untreated enzyme | activation factor at 5 µM | AID 1025;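 active means activation factor of at least 2 at 5 µM in the primary screen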;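 further: 0 = wells with 2.5 mM tranylcypromine and 1 = vehicle-only wells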
* hit, by the source's call; . = not tested or not shown. An excerpt weighted towards active compounds, which were near 27% of everything screened.

SMILES	Cav3 T inh	CYP2C19 inh	CYP2C9 act	CYP2C9 inhib	CYP2C19 act
CCOC(=O)N1CCN(C(=S)Nc2cc(OC)c(OC)cc2C(=O)OC)CC1	1.06	97.5*	1	1.9	0
O=C(c1ccc(Cl)cc1)C(Cn1cncn1)C(Sc1ccccc1)c1ccccc1 (stereo not given)	-1.78	98.5*	0	100.3*	0
CC(N=Cc1ccccc1O)c1ccccc1 (stereo not given)	0.418	5.3	1	-0.4	0.9
CCCC[C@@H]1CCCO[C@@](C(=O)NCc2ccc(C)o2)(C(F)(F)F)C1	0.059	.	.	.	.
CCOC(=O)N1CCN(C(=O)CSc2nc(-c3cccc(C)c3)ns2)CC1	-3.15	49.2	0.3	68.8*	0.5
Cn1c(NN)nc2sc3c(c2c1=O)CC(C)(C)OC3	0.394	.	.	.	.
[O-][n+]1onc2c3ccnnc3ccc21	-0.0296	-9.4	1	-4.8	1.1
Cc1ccccc1-c1nc(CS(=O)(=O)CC(=O)NCCCN2C(C)CCCC2C)c(C)o1 (stereo not given)	0.0562	17.3	0.7	25.6	0.8
CC(C)Sc1nc2sc3c(c2c2nnc(SCC(=O)NCc4ccco4)n12)CCCC3	0.621	77.4*	0.1	93.7*	0.2
CC1(C)CC(=O)C(C(=S)Nc2ccccc2)=C(NCCN2CCOCC2)C1	1.1	11.9	1	1.0	0.9
CCOCCN1CCN(c2c3c(nc4cc(-c5ccc(F)cc5)nn24)CCC3)CC1	1.83	13.8	0.5	50.5*	0.9
Cc1ccc(-n2c(Cn3cnc4ccccc43)nnc2SCC(=O)O)cc1	0.647	.	.	.	.
COc1ccccc1S(=O)Cc1ccc(C(=O)NCc2ccccc2Cl)o1 (stereo not given)	0.964	35.5	0.7	26.3	0.6
COC(=O)c1ccc(CSc2nnc3ccccn23)o1	-2.04	52.1*	0.9	7.0	0.5
COc1cc(NC(=O)c2ccco2)c(OC)cc1NC(=O)CCC(=O)Nc1cc(C)ccc1C	0.573	28.3	0.5	46.3	0.7
CC(=O)Nc1cccc(-c2csc(NCc3ccco3)n2)c1	-0.357	48.2	0.6	39.3	0.5
Cn1ccnc1SCC(=O)Nc1ccc2nc(SCC(=O)NC3CC3)sc2c1	-0.773	18.7	0.4	62.0*	0.8
CC(=O)NCCC(=O)Nc1ccc(F)cc1C	.	1.5	0.9	7.8	1
COc1cccc(CNC(=O)C2CCN(S(=O)(=O)c3c(C)nn(C)c3C)CC2)c1	1.02	3.9	1.3	-28.4	1
CC12CCC(C(=O)NCCN3CCCCC3)(CC1=O)C2(C)C (stereo not given)	-0.413	-23.2	1.2	-21.9	1.2
O=C1C(Cl)=C(N2CCN(Cc3ccccc3)CC2)C(=O)N1Cc1ccccc1	-2.04	15.2	0.5	54.6*	0.8
CCOC(=O)CCC(=O)N1CCOCCN(C(=O)CCC(=O)OCC)CCOCC1	-0.212	5.4	0.9	9.3	0.9
CC[C@H]1CC2CN3CCc4c([nH]c5c([C@H]6C[C@H]7[C@H](CC)CN(C)[C@@H](Cc8c6[nH]c6ccccc86)[C@H]7C(=O)OC)c(OC)ccc45)C(C(=O)OC)(C2)C13	-3.85*	.	.	.	.
CCCCC(c1nnnn1Cc1ccco1)N1CCN(C(=O)c2ccco2)CC1 (stereo not given)	-0.297	85.3*	0.5	50.7*	0.1
CC(C)CC(NC(=O)C1CCC(C)CC1)C(=O)N1CCN(c2ccccn2)CC1 (stereo not given)	0.912	81.4*	0.4	61.9*	0.2
SMILES	Cav3 T inh	CYP2C19 inh	CYP2C9 act	CYP2C9 inhib	CYP2C19 act
COc1ccc(C(=O)N2CCSC2=S)cc1OC	0.427	3.4	2.1*	-111.5	1
C/C=C/c1c(F)c(F)c(Oc2ccc(C(=O)O)cc2)c(F)c1F	-1.14	0.7	0.2	81.0*	1
C/C(=N\NS(=O)(=O)c1ccc(Cl)c([N+](=O)[O-])c1)c1ccc(C)o1	0.878	83.1*	0.1	88.0*	0.2
Cc1cc(NC(=O)Cn2nc(C(F)(F)F)c3c2CCC3)no1	0.926	-0.6	1	2.0	1
Cc1ccc(NC(=O)CCC(=O)O)cc1F	-0.0206	-23.6	1.2	-19.0	1.2
COCCn1c(SCC(=O)Nc2cccc(C)c2)nnc1C(C)C	0.752	68.1*	1.1	-10.0	0.3
